A word on the AC50: it is the midpoint of the concentration-response curve, whichever way the signal moves.

The structures appear in SMILES notation. Inconclusive results are not listed. Calls of active or inactive are those of the source. The calls were made as follows: active = hit-call score of the fitted dose curve at least 0.9, where 1 is the maximum; inconclusive = response in the unintended direction; inactive = score below 0.9.

This test deals with Bile acid receptor (Homo sapiens) (UniProt Q96RI1). Put plainly: OT_FXR_FXRSRC1_1440: Odyssey Thera (OT) 24-hour HEK293T Protein-Complementation Assay for Farnesoid X receptor/SRC-1 Co-activator (AID 2283384). The procedure, abridged: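 Measures ligand-driven FXR–SRC-1 co-activator recruitment in HEK293T via fragment complementation, fluorescence intensity at 24 h. DMSO served as negative control and baseline for gain-of-signal fitting.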
Sequence of Bile acid receptor (Homo sapiens) (Q96RI1 whole entry, looked up, the tested form may be a part): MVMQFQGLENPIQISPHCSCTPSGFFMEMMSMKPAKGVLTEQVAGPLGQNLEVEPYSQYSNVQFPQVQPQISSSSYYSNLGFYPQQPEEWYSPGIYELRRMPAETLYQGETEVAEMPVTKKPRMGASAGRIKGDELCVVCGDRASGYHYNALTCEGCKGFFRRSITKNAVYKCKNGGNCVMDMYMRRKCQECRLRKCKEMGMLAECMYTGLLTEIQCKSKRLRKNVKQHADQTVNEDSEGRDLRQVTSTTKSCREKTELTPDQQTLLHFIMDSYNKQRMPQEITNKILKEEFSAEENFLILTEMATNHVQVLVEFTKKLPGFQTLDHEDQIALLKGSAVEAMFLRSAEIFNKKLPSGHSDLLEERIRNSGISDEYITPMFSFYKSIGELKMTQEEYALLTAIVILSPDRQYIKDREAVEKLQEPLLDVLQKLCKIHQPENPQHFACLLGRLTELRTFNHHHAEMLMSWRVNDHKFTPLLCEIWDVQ
Turning to `Nc1ccc(N)cc1`, the result was inactive. As to `CCOCn1c(-c2ccc(Cl)cc2)c(C#N)c(Br)c1C(F)(F)F`, the AC50 is 3.05 µM (active). For `CCC[CH2][Sn]([CH2]CCC)([CH2]CCC)[CH2]CCC`, the half-maximal activity concentration (AC50) was 11.8 µM (active). For the compound `COC(=O)Nc1cccc(OC(=O)Nc2cccc(C)c2)c1`, the compound was classed as inactive. As for `Cc1cc(Cl)ccc1OCCCC(=O)O`, the result was inactive. Same read-out and setting: the entry for `O=C(CBr)c1ccc(O)cc1` is “inactive”. As for `O=C(NC(=O)c1c(F)cccc1F)Nc1cc(Cl)c(OC(F)(F)C(F)C(F)(F)F)cc1Cl` (configuration not stated), the AC50 is 43.7 µM (active). With `CCCSP(=S)(OCC)Oc1ccc(SC)cc1` (configuration not stated), the compound was classed as inactive. On the same count and under the same terms, the entry for `CCCCCCCCCCCCN(C)C` is “inactive”. With `CCOc1ccc(N)cc1`, the concentration at half-maximal activity (AC50) is 46.8 µM (active).

`O=C(O)C1(c2ccc3c(c2)OC[C@H](Cc2ccc(-c4ccccc4)cc2)[C@H]3O)CCCC1`: the half-maximal activity concentration (AC50) is 90 µM (active). Turning to `N#Cc1cccnc1`, the call was inactive. With `CC(C)=CC1C(C(=O)OCc2cccc(Oc3ccccc3)c2)C1(C)C` (configuration not stated), the AC50 was 12.3 µM (active). For the compound `O=C(NC(=O)c1c(F)cccc1F)Nc1ccc(Cl)cc1`, the compound was classed as inactive. Turning to `CCOP(=S)(OCC)O/N=C(\C#N)c1ccccc1`, the compound was called inactive. On to `CC1(C)[C@H](C(=O)O[C@H](C#N)c2cccc(Oc3ccccc3)c2)[C@@H]1/C=C(\Cl)C(F)(F)F`, for which the compound was called inactive. As to `OCCCCO`, the outcome was inactive.

Take `COCCl`: the compound was called inactive. Consider `COc1nn(C(=O)NS(=O)(=O)c2ccccc2OC(F)(F)F)c(=O)n1C`, for which the compound was classed as inactive.

`Cc1cc(Cl)ccc1O`: the compound was called inactive.

For `O=S1(=O)OC(c2cc(Br)c(O)c(Br)c2)(c2cc(Br)c(O)c(Br)c2)c2ccccc21`, the call was inactive.

On to `O=S1OC[C@@H]2[C@H](CO1)[C@]1(Cl)C(Cl)=C(Cl)[C@@]2(Cl)C1(Cl)Cl` (some centres not stated), for which the AC50 is 68.1 µM (active).
